KKLEB cytotox = cytotoxicity in KKLEB CF airway cells, primary screen, cytotoxicity control for CF NF-kB inhibitor project, cell-based, uHTS, fluorescence assay plates; KKLEB CF airway cells viability, ATPlite luminescence, overnight; active compounds read low; cells stimulated with P. aeruginosa culture filtrate; activity change (cytotoxicity), % at 5 µM; 0.36% of 360,000 active;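 active = corrected activity change at or below -50% at 5 µM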
CF NFkB block = inhibitors of PAF-induced NF-kB signaling, primary screen, cell-based, GFP fluorescence, uHTS | KKLEB NF-kB-GFP reporter, GFP fluorescence overnight | inhibition, % at 5 µM | 0.86% of 360,000 active | AID 588850, 2011;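 active = at least 50% inhibition at 5 µM, scaled per plate between neutral and stimulator controls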;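 also: PAF is a Pseudomonas aeruginosa culture filtrate used as stimulus; plate controls were PAF-stimulated DMSO wells for no effect and unstimulated DMSO wells for full effect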
TWEAK-Fn14 inh = inhibitors of TWEAK-Fn14 signaling, primary screen, luciferase reporter cells, uHTS; inhibition, % at 10 µM; 2% of 360,000 active; TWEAK-stimulated Fn14 reporter cells, luciferase luminescence, 8 h; AID 1159606, 2016; in the data active = inhibition above about 50%
TROY signal inh = inhibitors of TROY-driven NF-kB signaling, primary screen, Q293 LMP1-TROYcd cells, NF-kB luciferase, uHTS | AID 1347056, 2019 | 0.98% of 360,000 active | Q293 LMP1-TROYcd NF-kB luciferase reporter, 4 h | inhibition, % at 10 µM;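 active = compounds whose plate-normalised and pattern-corrected inhibition of the luciferase reporter signal at the single screening dose is 50% or more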
Peg3 promoter = Peg3 promoter-driven luciferase inhibitors, primary screen, cell-based, HeLa, luciferase luminescence | HeLa PEG-Prom luciferase reporter, overnight | inhibition, % at 20 µM | 1.7% of 360,000 active | AID 588405, 2011;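 active = inhibition of at least 50% at 20 µM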
HIF-2a inh = HIF-2a reporter inhibitors, primary screen, luminescence, 786-0 RCC cells; 786-0 RCC cells HIF-2a reporter, luciferase luminescence, overnight; inhibition, % at 18.8 µM; 0.72% of 360,000 active;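 active = inhibition of the luminescence signal of 40% or more relative to plate controls, in a single-dose primary screen at 18.75 µM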
Starred values were filed as active, the others as inactive; x = no result shown. Only some compounds are listed: those with a hit (about 4% of all), similar ones and a draw of the others.

SMILES	KKLEB cytotox	CF NFkB block	TWEAK-Fn14 inh	TROY signal inh	Peg3 promoter	HIF-2a inh
COc1cc(C(=O)N/N=C/c2ccc(OC(=O)c3cccc(C)c3)cc2)ccc1O	12	-27	-3	51*	-21	-24
Cc1ccc(OCc2ccc(-c3ccccc3)cc2)c([N+](=O)[O-])n1	6	-13	-38	-20	-93	-214
Cc1sc(NC(=O)c2sc3nc4c(C)cccc4cc3c2N)c(C#N)c1C	1	-20	16	10	-3	-14
Cc1ccc(CC(=O)Nc2ccc(Cl)cn2)cc1	6	4	2	-21	-119	-190
COc1ccc(CN(CC2CCCO2)C(=O)c2cc3sccc3n2C)c(OC)c1 (stereo not given)	-1	13	5	-8	17	17
COc1ccc(NC(=O)CSc2nc3c(sc4ccccc43)c(=O)n2CCCN2CCCC2)cc1	-6	-3	-19	-42	69*	-18
O=C(COC(=O)c1ccccc1Br)NCC1CCCO1 (stereo not given)	13	-8	3	-21	-19	-9
O=C(CNC(=O)c1cccc(Br)c1)N/N=C/c1cccs1	3	-24	-12	3	3	-5
CC(=O)/C(N=Nc1cc2c(c([N+](=O)[O-])c1C)C(C)(C)CC2(C)C)=C(\C)O	0	2	96*	81*	22	14
O=C(Nc1ccc(-c2nc3ccccc3o2)c(O)c1)c1cc(-n2cnnc2)ccc1Cl	9	-3	66*	38	-30	-34
CC(C)CN1C(=S)SC(C)(C)C1n1oc(=O)n(-c2ccc(Cl)cc2)c1=O (stereo not given)	-56*	65*	4	-43	67*	3
Nc1ncnc2c1ncn2[C@@H]1O[C@H](CN2CCCS2(=O)=O)[C@@H](O)[C@H]1O	24	-5	7	6	11	6
O=C(COC(=O)c1ccc(S(=O)(=O)N2CCCC2)cc1)Nc1ccccc1	2	-6	9	6	8	8
COc1ccc(/C=C\C(=O)O[C@@H]2C(O)C(O[C@@H]3OC(C)[C@H](O[C@@H]4OCC(O[C@H]5O[C@H](CO)[C@@H](O)C(O)C5O)C(O)C4O)C(O)C3O)[C@H](OC(=O)[C@]34CCC(C)(C)C[C@@H]3C3=CCC5[C@@]6(C)CC(O)C(O[C@@H]7OC(CO)C(O)[C@H](O)[C@H]7O)[C@@](C)(C(=O)O)C6CC[C@@]5(C)[C@]3(CO)CC4)O[C@H]2C)cc1 (stereo not given in full)	8	-58	3	-8	51*	34
Cc1ccccc1CN1C(=O)CSCC1(C)C(=O)NCc1ccccc1 (stereo not given)	x	x	x	x	x	15
O=C(CSc1nc2nc(-c3cccs3)cc(C(F)(F)F)c2c(=O)[nH]1)Nc1ccc(F)c(F)c1	-12	26	70*	49	46	21
CC(=O)C1=C(O)C(=O)N(Cc2cccnc2)C1c1ccccc1 (stereo not given)	-9	18	-4	-5	4	-1
CC1(C)CC(=O)C2=C(C1)Oc1nc3ccccc3cc1C2C(C#N)C#N (stereo not given)	-5	64*	69*	12	58*	7
CC(=O)N1c2ccc(S(=O)(=O)NCC3CCC(C(=O)Nc4ncccc4C)CC3)cc2CC1C (stereo not given)	-18	12	6	-14	32	9
CCCNC(=O)C1(C)CCCN(Cc2ccccc2N(C)C)C1 (stereo not given)	6	-3	-8	10	-10	13
COc1ccc(-c2ccn(-c3cccc(F)n3)n2)cc1	-12	18	56*	-22	-112	-130
CCOC(=O)N1CCN(C(=O)C2CC(=O)N(Cc3ccc(OC)cc3)C2)CC1 (stereo not given)	-1	3	72*	x	4	6
OCCN(CCO)CC(O)COc1ccc(C23CC4CC(CC(C4)C2)C3)cc1 (stereo not given)	-10	20	77*	47	24	89*
CNC(=O)CN(c1cc(C)ccc1C)S(C)(=O)=O	0	-1	-6	13	3	5
COc1ccccc1N1CCN(S(=O)(=O)CCNC(=O)/C=C/c2ccc3c(c2)OCO3)CC1	-15	22	-18	10	-3	-13
Cc1ccc(SCc2cc(=O)[nH]c(/N=C(\N)Nc3ccccc3Sc3ccccc3)n2)cc1	-5	-6	65*	-1	8	0
Cc1cc(Cl)ccc1NC(=O)Cn1cncn1	7	-2	12	-4	-3	15
COC(=O)c1c(-c2cccc3ccccc23)csc1NC(=O)Cc1ccc(OC)c(OC)c1	-5	26	75*	40	34	15
COc1ccc(NC(=O)CNS(=O)(=O)c2cccc3nonc23)c(OC)c1	-5	3	-2	1	4	6
CC(C)[C@H](NC(=O)c1ccccc1Cl)C(=O)OCC(=O)Nc1ccc(S(=O)(=O)N2CCOCC2)cc1	5	0	5	5	1	6

Screening data from PubChem.
